This note sets out measurements from PubChem BioAssay (Tox21).

The target of test [1] is Cytochrome P450 2C9 (Homo sapiens) (UniProt P11712). Put plainly: Cytochrome P450 Family 2 Subfamily C Member 9 (CYP2C9) small molecule antagonists: luciferase reporter qHTS assay (AID 1671198). The note with it: P450-Glo CYP2C9 enzyme assay, luciferin luminescence; series mostly up to 53 µM. The method in brief: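 P450-Glo proluciferin substrate with CYP2C9 enzyme; 10 min RT preincubation, then NADPH regeneration 1 h at 37C; luciferin detection reagent 20 min RT, luminescence in relative luminescence units.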
Sequence of Cytochrome P450 2C9 (Homo sapiens) (P11712 whole entry, looked up): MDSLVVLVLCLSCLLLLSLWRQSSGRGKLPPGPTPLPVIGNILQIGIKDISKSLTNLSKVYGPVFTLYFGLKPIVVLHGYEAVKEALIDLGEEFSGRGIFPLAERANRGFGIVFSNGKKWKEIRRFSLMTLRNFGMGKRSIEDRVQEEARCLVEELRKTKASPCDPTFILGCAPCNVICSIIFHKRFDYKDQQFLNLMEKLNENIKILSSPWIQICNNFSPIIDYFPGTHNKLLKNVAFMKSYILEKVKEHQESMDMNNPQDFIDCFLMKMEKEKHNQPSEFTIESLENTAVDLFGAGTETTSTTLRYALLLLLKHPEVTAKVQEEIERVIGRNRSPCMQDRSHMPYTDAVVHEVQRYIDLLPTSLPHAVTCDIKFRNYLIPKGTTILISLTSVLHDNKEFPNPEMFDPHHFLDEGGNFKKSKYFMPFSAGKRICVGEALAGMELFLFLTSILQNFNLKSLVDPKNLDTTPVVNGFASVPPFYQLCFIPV
For orientation: Reporter assays use an easily measured gene product as a stand-in for the process of interest.

Test [2] addresses Cytochrome P450 1A2 (Homo sapiens) (UniProt P05177). Put plainly: Cytochrome P450 Family 1 Subfamily A Member 2 (CYP1A2) small molecule antagonists: luciferase reporter qHTS assay (AID 1671199). The note with it: P450-Glo CYP1A2 enzyme, luciferin luminescence, 1 h; series mostly up to 53 µM. In short, it runs like this:
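CYP1A2 turnover of a luminogenic substrate was quantified after 1 h with NADPH regeneration at room temperature. Furafylline served as positive control.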

Test [3] deals with Voltage-gated inwardly rectifying potassium channel KCNH2 (Homo sapiens) (UniProt Q12809). Kind of test: Human Ether-a-go-go-Related Gene (hERG) channel small molecule antagonists: fluorescence cell-based qHTS assay (AID 1671200).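 For activity change, negative = inhibition: hERG-expressing U2OS cells given a thallium stimulus after FluxOR II dye loading.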 The note with it: hERG-U2OS cells, FluxOR thallium flux fluorescence; series mostly up to 76.8 µM. The method in brief: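 hERG-U2OS cells plated overnight at 37 C, loaded with FluxOR II dye 1 h at RT in dark; after 10 min, thallium stimulus added. Fluorescence (480/540 nm) read kinetically for 2 min at 1 s intervals.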
Sequence of Voltage-gated inwardly rectifying potassium channel KCNH2 (Homo sapiens) (Q12809 whole entry, looked up): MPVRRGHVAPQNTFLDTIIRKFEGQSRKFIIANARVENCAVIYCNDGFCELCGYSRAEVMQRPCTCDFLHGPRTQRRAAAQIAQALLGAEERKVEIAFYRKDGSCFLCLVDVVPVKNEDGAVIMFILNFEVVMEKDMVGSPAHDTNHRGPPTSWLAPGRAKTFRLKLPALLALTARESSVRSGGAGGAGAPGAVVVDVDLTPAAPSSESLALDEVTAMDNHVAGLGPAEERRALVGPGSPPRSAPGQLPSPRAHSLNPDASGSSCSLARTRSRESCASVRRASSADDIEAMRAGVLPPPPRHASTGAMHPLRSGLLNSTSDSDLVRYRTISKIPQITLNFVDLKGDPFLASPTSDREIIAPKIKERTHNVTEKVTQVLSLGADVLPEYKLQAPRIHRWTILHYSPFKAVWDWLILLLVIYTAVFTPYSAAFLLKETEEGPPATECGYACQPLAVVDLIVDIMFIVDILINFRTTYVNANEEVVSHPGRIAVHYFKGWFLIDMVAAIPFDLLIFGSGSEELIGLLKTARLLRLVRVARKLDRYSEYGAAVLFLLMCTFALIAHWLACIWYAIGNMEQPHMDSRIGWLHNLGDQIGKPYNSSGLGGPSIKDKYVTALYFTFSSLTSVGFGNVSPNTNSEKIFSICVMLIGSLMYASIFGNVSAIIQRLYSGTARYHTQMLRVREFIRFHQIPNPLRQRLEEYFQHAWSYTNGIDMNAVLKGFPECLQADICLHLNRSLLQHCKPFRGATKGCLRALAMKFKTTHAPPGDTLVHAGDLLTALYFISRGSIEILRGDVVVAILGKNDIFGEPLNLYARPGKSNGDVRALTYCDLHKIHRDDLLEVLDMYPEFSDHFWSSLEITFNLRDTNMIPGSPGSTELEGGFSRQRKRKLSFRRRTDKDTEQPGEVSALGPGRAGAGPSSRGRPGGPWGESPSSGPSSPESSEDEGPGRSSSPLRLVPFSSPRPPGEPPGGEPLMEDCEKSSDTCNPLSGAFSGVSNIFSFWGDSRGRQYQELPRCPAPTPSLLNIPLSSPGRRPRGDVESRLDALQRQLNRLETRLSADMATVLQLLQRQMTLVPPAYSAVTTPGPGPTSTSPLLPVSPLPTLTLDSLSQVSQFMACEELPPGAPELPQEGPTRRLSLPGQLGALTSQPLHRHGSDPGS

The target of test [4] is Cytochrome P450 3A4 (Homo sapiens) (UniProt P08684). Kind of test: Cytochrome P450 Family 3 Subfamily A Member 4 (CYP3A4) small molecule antagonists: luciferase reporter qHTS assay (AID 1671201). The note with it: P450-Glo CYP3A4 enzyme, luciferin luminescence, 1 h; series mostly up to 115 µM. The method in brief: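 P450-Glo CYP3A4 luminescent assay: compounds preincubated 10 min at room temperature with enzyme and proluciferin substrate, NADPH regeneration added, 1 h room-temperature reaction, stopped with luciferin detection reagent; luminescence read after 20 min. Ketoconazole positive control.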
Sequence of Cytochrome P450 3A4 (Homo sapiens) (P08684 whole entry, looked up): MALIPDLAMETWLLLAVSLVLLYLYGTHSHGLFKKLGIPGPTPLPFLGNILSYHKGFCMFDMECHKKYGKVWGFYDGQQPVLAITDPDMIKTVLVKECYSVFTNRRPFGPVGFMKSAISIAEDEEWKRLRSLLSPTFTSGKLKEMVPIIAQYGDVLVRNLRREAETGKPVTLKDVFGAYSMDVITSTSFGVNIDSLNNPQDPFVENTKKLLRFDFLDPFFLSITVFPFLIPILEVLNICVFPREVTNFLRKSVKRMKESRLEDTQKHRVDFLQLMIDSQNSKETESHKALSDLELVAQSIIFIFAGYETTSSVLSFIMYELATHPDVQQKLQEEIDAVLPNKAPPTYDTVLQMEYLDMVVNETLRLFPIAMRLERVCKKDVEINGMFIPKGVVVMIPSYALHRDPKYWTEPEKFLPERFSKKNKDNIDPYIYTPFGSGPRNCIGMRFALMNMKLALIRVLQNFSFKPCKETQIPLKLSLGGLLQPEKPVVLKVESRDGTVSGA

“And” between values parts separate entries of the source, which are not always exact repeats. Equal entries are not always repeated. Inconclusive results are not listed. The source made the active and inactive calls. Calls come from the whole dose curve; as a rule, active = well fitted curve in the direction sought with a large enough effect in the repeat runs; inconclusive = weak or mixed curves; inactive = no such curve, though single readings can be large; an effect the other way counts as inactive or inconclusive.
% is set by controls: 0 for no effect and ±100 for the full control effect; potency is the fitted concentration of half-maximal effect.
Note: nearly all actives have a fitted effect of over 50% in size.

Sequence of Cytochrome P450 1A2 (Homo sapiens) (P05177 whole entry, looked up): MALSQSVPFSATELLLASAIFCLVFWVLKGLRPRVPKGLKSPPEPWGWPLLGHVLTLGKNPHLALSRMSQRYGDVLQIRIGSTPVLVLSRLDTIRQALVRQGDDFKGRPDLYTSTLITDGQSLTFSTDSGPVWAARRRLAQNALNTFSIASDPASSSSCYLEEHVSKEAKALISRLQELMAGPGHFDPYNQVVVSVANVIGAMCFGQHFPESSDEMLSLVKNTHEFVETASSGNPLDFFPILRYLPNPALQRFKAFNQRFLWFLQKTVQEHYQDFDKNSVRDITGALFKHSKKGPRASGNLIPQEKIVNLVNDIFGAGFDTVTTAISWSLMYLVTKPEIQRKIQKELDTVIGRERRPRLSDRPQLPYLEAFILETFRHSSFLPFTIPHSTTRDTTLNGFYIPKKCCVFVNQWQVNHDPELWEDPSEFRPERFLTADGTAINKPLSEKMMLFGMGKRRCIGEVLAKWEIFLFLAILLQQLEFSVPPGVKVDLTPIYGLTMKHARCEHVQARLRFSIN

Take `CNc1ccc(O)cc1`: the Potency in test [1] is 22.4 µM (active); in test [2], 63.2 µM (active); in test [4], 25.1 µM (active). Further, in test [3], the Potency result is “inactive”.
For `COc1cc(-c2ccc(N=C=O)c(OC)c2)ccc1N=C=O`, the Potency entry in test [1], in test [2] and in test [3] was “inactive” each time.
As to `CCCCN1C(=O)[C@@H]([C@H](O)C2CCCCC2)NC(=O)C12CCN(Cc1ccc(Oc3ccc(C(=O)O)cc3)cc1)CC2`, the Potency entry in test [1] and in test [2] was “inactive” in each case. Moreover, the Potency was 19.5 µM (active) in test [3] and 17.8 µM (active) in test [4].
With `CCCCN(CCCC)c1ccc(C(=O)c2ccccc2C(=O)O)c(O)c1`, the Potency in test [1] was 6.39 µM (active); in test [2] it was 63.9 µM (active).
For `N#CC1(c2ccc(F)cc2)CCC(=O)CC1`, the Potency result in test [1], in test [2], in test [3] and in test [4] was “inactive” throughout.
In the case of `CCCCCCCCCOC(=O)c1ccc(O)cc1`, the Potency was 6.24 µM (active) in test [1] and 27.9 µM (active) in test [2]. The Potency entry in test [3] was “inactive”.
Take `CC(C)=CCOc1ccc(/C=C/C(=O)c2ccc(OCC=C(C)C)cc2OCC(=O)O)cc1`: in test [1], the Potency is 15.5 µM (active). Further, the Potency result in test [2], in test [3] and in test [4] was “inactive” in each case.
Take `CC1(C)CCC(C)(C)c2cc(C(=O)Nc3ccc(C(=O)O)cc3)ccc21`: in test [1], the Potency was 71 µM (active). Also, the Potency result in test [2] was “inactive”.
`CCN(C(=O)c1cc(C)cc(OC[C@H](C)Nc2ccncc2)c1)C(C)C`: the Potency in test [1] was 7.02 µM (active); in test [3], 17.2 µM (active); in test [4], 0.992 µM (active). For the same compound, in test [2], the Potency entry is “inactive”.
Consider `Cc1cccc2c1cc1ccc3cccc4ccc2c1c34`, for which the Potency entry in test [1] and in test [3] was “inactive” throughout. The Potency in test [2] was 0.205 µM (active).
Take `Cc1cc(O)c2ccccc2c1O`: the Potency is 12.3 µM (active) in test [1], 1.23 µM (active) in test [2] and 3.38 µM (active) in test [3].
For the compound `NC(=O)C1(N2CCCCC2)CCN(CCCN2c3ccccc3CCc3ccc(Cl)cc32)CC1`, the Potency was 7.76 µM (active) in test [1] and 1.34 µM (active) in test [3]. Besides, the Potency result in test [2] and in test [4] was “inactive” throughout.
For the compound `CCCCCCCCOc1ccccc1C(=O)Nc1ccc(C(=O)OCC[N+](C)(CC)CC)cc1`, in test [1], the Potency was 4.36 µM (active). In addition, in test [2], the Potency result is “inactive”.
On to `CCCCN1CCCC[C@H]1C(=O)Nc1c(C)cccc1C`, for which the Potency entry in test [1] and in test [3] was “inactive” each time. In addition, in test [2], the Potency was 17.4 µM (active).
On to `N#CSc1ccc(N)c([N+](=O)[O-])c1`, for which the Potency is 40.2 µM (active) in test [1] and 1.6 µM (active) in test [2]. Further, the Potency result in test [3] is “inactive”.
`CC(C)OC(=O)c1cc2c(OCC(O)CNC(C)(C)C)cccc2[nH]1` (centres undefined): the Potency result in test [1] and in test [2] was “inactive” each time.
`Cc1c(C)c2c(c(C)c1O)CCC(C)(COc1ccc(CC3SC(=O)NC3=O)cc1)O2` (centres undefined): in test [1], the Potency was 5.03 µM (active) and 4.9 µM (active). Further, the Potency result in test [2] and in test [3] was “inactive” throughout.
On to `CN(C)CCCOC1(Cc2ccccc2)CCCCCC1`, for which the Potency result in test [1] and in test [2] was “inactive” throughout.
Regarding `CCCCCCC[N+](CC)(CC)CCCCc1ccc(Cl)cc1`, the Potency entry in test [1] and in test [2] was “inactive” each time.
Take `COc1cc(-c2nc(NC(=O)c3cc4cc(C)cc(C)c4n3CC(=O)O)sc2CCC2CCCCC2)c(OC)cc1Cl`: the Potency in test [1] is 51.7 µM (active). Further, the Potency result in test [2] and in test [3] was “inactive” in each case.
Regarding `CC(C)n1nc(-c2cc3cc(O)ccc3[nH]2)c2c(N)ncnc21`, the values for the Potency in test [1] and in test [2] were 2.45 µM (active) and 3.63 µM (active), respectively. Besides, the Potency entry in test [3] was “inactive”.
In the case of `CCc1cc(Cc2cc(CC)cc(C(C)(C)C)c2O)c(O)c(C(C)(C)C)c1`, the Potency in test [1] is 3.17 µM (active); in test [4], 17.8 µM (active). Moreover, the Potency entry in test [2] is “inactive”.
On to `C1CCCC1`, for which the Potency entry in test [1], in test [3] and in test [4] was “inactive” throughout.
With `CCc1oc2ccccc2c1C(=O)c1cc(Br)c(O)c(Br)c1`, the Potency result in test [2] and in test [4] was “inactive” in each case. Further, the Potency in test [3] is 10.7 µM (active).
Regarding `Cc1onc(-c2ccccc2Cl)c1C(=O)N[C@@H]1C(=O)N2[C@@H]1SC(C)(C)[C@@H]2C(=O)O`, the Potency entry in test [3] is “inactive”.
Turning to `CN1CCN(CCC(=O)N2c3ccccc3Sc3ccc(C(F)(F)F)cc32)CC1`, the Potency entry in test [1] is “inactive”. In addition, the Potency in test [3] was 4.77 µM (active).
For the compound `C/C=C1/C(=O)C[C@H]2[C@@H]3CCC4=CC(=O)CC[C@]4(C)[C@H]3CC[C@]12C`, the Potency in test [1] was 31.6 µM (active); in test [2] it was 39.8 µM (active). In addition, in test [4], the Potency entry is “inactive”.
Take `CC(C)(C)C(=O)OCOC(=O)[C@@H]1N2C(=O)[C@@H](NC(=O)[C@H](N)c3ccccc3)[C@H]2SC1(C)C`: the Potency result in test [2] and in test [3] was “inactive” in each case.
As for `CC1=C(/C=C/C(C)=C/C=C/C(C)=C/C=O)C(C)(C)CCC1`, the figures for the Potency in test [1] and in test [4] were 44.6 µM (active) and 28.1 µM (active), respectively.
`CS(=O)(=O)CCNCc1ccc(-c2ccc3ncnc(Nc4ccc(OCc5cccc(F)c5)c(Cl)c4)c3c2)o1`: in test [2], the Potency entry is “inactive”.
On to `C=C(C)C(=O)OCC[N+](C)(C)C`, for which, in test [2], the Potency was 15.8 µM (active). The Potency result in test [3] and in test [4] was “inactive” each time.
Turning to `CC(C)(C)NC(=O)[C@@H]1C[C@@H]2CCCC[C@@H]2CN1C[C@@H](O)[C@H](Cc1ccccc1)NC(=O)[C@H](CC(N)=O)NC(=O)c1ccc2ccccc2n1`, the Potency was 40.4 µM (active) in test [1] and 22.2 µM (active) in test [3].
For `[Cl][Au]([Cl])[Cl]`, in test [3], the Potency result was “inactive”.
As for `O=C(O)c1ccc(Cl)c(Cl)c1`, the Potency entry in test [1], in test [3] and in test [4] was “inactive” each time.
In the case of `COc1cccc2c1C(=O)c1c(O)c3c(c(O)c1C2=O)C[C@@](O)(C(=O)CO)C[C@@H]3O[C@H]1C[C@H](N)[C@H](O[C@@H]2CCCCO2)[C@H](C)O1`, the Potency result in test [2] and in test [3] was “inactive” throughout.
`CC(=O)SC[C@@H](Cc1ccccc1)C(=O)NCC(=O)OCc1ccccc1`: in test [1], the Potency was 3.47 µM (active). Further, the Potency result in test [3] was “inactive”.
Consider `OCCN(CCO)c1nc(N2CCCCC2)c2nc(N(CCO)CCO)nc(N3CCCCC3)c2n1`, for which the Potency result in test [3] is “inactive”.
The same measure, in the same setting: then `On1ccccc1=S`, with “inactive”.
In the case of `O=CC=C(c1ccccc1)c1ccccc1`, the Potency was 20.2 µM (active) in test [2] and 39.2 µM (active) in test [3]. For the same compound, the Potency result in test [4] was “inactive”.
Take `CCCCCCCC/C=C\CCCCCCCCOCCO`: the Potency result in test [2] is “inactive”. Also, the Potency in test [4] was 11.6 µM (active).
On to `C[C@@H](NCCCc1cccc(C(F)(F)F)c1)c1cccc2ccccc12`, for which the Potency entry in test [1] was “inactive”. Also, the Potency in test [3] is 10.7 µM (active).
The corresponding values for `Cc1c(C)c2c(c(C)c1OC(=O)CCC(=O)O)CC[C@@](C)(CCC[C@H](C)CCC[C@H](C)CCCC(C)C)O2` are “inactive” and “inactive”.
With `CN(C)[C@@H]1C(=O)C(C(N)=O)=C(O)[C@@]2(O)C(=O)C3=C(O)c4c(O)ccc(Cl)c4[C@@H](O)[C@H]3C[C@@H]12`, the Potency result in test [2], in test [3] and in test [4] was “inactive” each time.
In the case of `Fc1ccc(C(c2ccc(F)cc2)N2CCN(C/C=C/c3ccccc3)CC2)cc1`, the Potency in test [1] is 15.5 µM (active); in test [3], 0.848 µM (active).
As to `O=c1cc(-c2ccc(O)cc2)oc2cc(O)cc(O)c12`, the Potency in test [1] is 36.1 µM (active) and 39.9 µM (active). For the same compound, the Potency entry in test [3] is “inactive”.
On to `CCC1=C[C@@H]2CN(C1)Cc1c([nH]c3ccccc13)[C@@](C(=O)OC)(c1cc3c(cc1OC)N(C)[C@H]1[C@@](O)(C(=O)OC)[C@H](OC(C)=O)[C@]4(CC)C=CCN5CC[C@]31[C@@H]54)C2`, for which, in test [2], the Potency entry was “inactive”. Further, the Potency in test [3] is 6.74 µM (active).
For `C[C@H](CCC(=O)O)[C@H]1CC[C@H]2[C@@H]3CC[C@@H]4C[C@H](O)CC[C@]4(C)[C@H]3CC[C@]12C`, in that order: “inactive” and “inactive”.
Turning to `CCCCCCCC/C=C/CCCCCCCC1=NCCN1CCO`, the results for the Potency in test [1] and in test [4] were 25.2 µM (active) and 31.7 µM (active), respectively.
Consider `C=CC(=O)OCC(CO)(COC(=O)C=C)COC(=O)C=C`, for which the Potency entry in test [3] is “inactive”. Moreover, the Potency in test [4] was 1.01 µM (active) and 1.12 µM (active).
Take `CCCCCCCCCCC=O`: the Potency entry in test [1] and in test [3] was “inactive” throughout.
For the compound `COc1cccc(N)c1`, the Potency entry in test [3] is “inactive”.
For the compound `CO[Si](CCCNc1ccccc1)(OC)OC`, the Potency entry in test [2] and in test [3] was “inactive” each time. For the same compound, the Potency in test [4] was 25.2 µM (active).
As to `Oc1c(Cl)cc(Cl)c2cccnc12`, the Potency result in test [3] was “inactive”.
Consider `CC(NN)c1ccccc1` (centres undefined), for which the Potency entry in test [2] is “inactive”. Moreover, the activity change, negative = inhibition in test [3] is -1.06% [at 15.8 µM] (inactive).
With `O=C(c1ccc(F)cc1)C1CCN(CCn2c(=O)[nH]c3ccccc3c2=O)CC1`, the Potency entry in test [2] and in test [4] was “inactive” in each case. In addition, in test [3], the Potency was 2.39 µM (active).
`C[n+]1cc2c3c(ccc2c2ccc4cc5c(cc4c21)OCO5)OCO3`: the Potency in test [2] was 12 µM (active). In test [3], the activity change, negative = inhibition is -0.0312% [at 15.8 µM] (inactive).
For `CSc1ccc(C(=O)c2[nH]c(=O)[nH]c2C)cc1`, the Potency entry in test [1], in test [3] and in test [4] was “inactive” throughout.
